In PubChem BioAssay (NCI):
This is part of a sample that, as a whole, favours compounds with a hit. Of some 83,000 tested, about 20% had one in any assay.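 Testing used 96-well plates and a 48-hour single-concentration exposure. Example: -40 means 40% of the starting cells died.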 Active and inactive are the calls of the source. The calls were made as follows: active = growth percent below 10; inactive = the rest.

What was measured:
Experiment in all cases: NCI-60 one-dose screen, 48 h (100 = growth as untreated, 0 = no growth, -100 = all killed)
DU-145 prostate = conditions: 10 µM
K-562 leukemia = conditions: 10 µM
MALME-3M melanoma = conditions: 10 µM
MDA-MB-231 breast = conditions: 10 µM
RXF 393 renal = conditions: 10 µM
SF-268 CNS = conditions: 10 µM
SF-295 CNS = conditions: 10 µM
SF-539 CNS = conditions: 10 µM
UACC-257 melanoma = conditions: 10 µM
HCT-15 colon = conditions: 10 µM
HT29 colon = conditions: 10 µM
SNB-75 CNS = conditions: 10 µM
SNB-19 CNS = conditions: 10 µM
U251 CNS = conditions: 10 µM
SK-MEL-5 melanoma = conditions: 10 µM
UACC-62 melanoma = conditions: 10 µM unless noted
LOX IMVI melanoma = conditions: 10 µM
SK-MEL-28 melanoma = conditions: 10 µM
PC-3 prostate = conditions: 10 µM
M14 melanoma = conditions: 10 µM

Measured: growth

Cc1cc2ccccc2c(O)c1C#N
inactive: DU-145 prostate 120% | K-562 leukemia 92.8% | MALME-3M melanoma 126% | MDA-MB-231 breast 98.9% | RXF 393 renal 118% | SF-268 CNS 103% | SF-295 CNS 116% | SF-539 CNS 110% | UACC-257 melanoma 106% | HCT-15 colon 92.2% | HT29 colon 123% | SNB-75 CNS 78.3% | SNB-19 CNS 100% | U251 CNS 109% | SK-MEL-5 melanoma 104% | UACC-62 melanoma 97.7% | LOX IMVI melanoma 94.4% | SK-MEL-28 melanoma 115%

C=CCNc1ccccc1
inactive: DU-145 prostate 122% | K-562 leukemia 113% | MALME-3M melanoma 124% | MDA-MB-231 breast 86.7% | RXF 393 renal 113% | SF-268 CNS 104% | SF-295 CNS 138% | SF-539 CNS 104% | UACC-257 melanoma 102% | HCT-15 colon 106% | HT29 colon 98.4% | SNB-75 CNS 82.7% | SNB-19 CNS 91.5% | PC-3 prostate 85.2% | SK-MEL-5 melanoma 102% | UACC-62 melanoma 89.9% | LOX IMVI melanoma 93.7% | SK-MEL-28 melanoma 99.9%

COc1ccc(C(O)c2ccccc2)cc1 (stereo not drawn)
inactive: DU-145 prostate 108% | K-562 leukemia 88.5% | MALME-3M melanoma 101% | MDA-MB-231 breast 95.5% | RXF 393 renal 111% | SF-268 CNS 93.8% | SF-295 CNS 102% | SF-539 CNS 102% | M14 melanoma 103% | HCT-15 colon 100% | HT29 colon 105% | SNB-75 CNS 96.1% | SNB-19 CNS 105% | U251 CNS 94.1% | PC-3 prostate 94.7% | SK-MEL-5 melanoma 99.3% | UACC-62 melanoma 95.3% | LOX IMVI melanoma 86.2% | SK-MEL-28 melanoma 105%

CC(=O)OCC1CCCO1 (stereo not drawn)
inactive: DU-145 prostate 109% | K-562 leukemia 94.5% | MALME-3M melanoma 99.2% | MDA-MB-231 breast 103% | RXF 393 renal 103% | SF-268 CNS 107% | SF-295 CNS 101% | SF-539 CNS 114% | M14 melanoma 110% | HCT-15 colon 100% | HT29 colon 101% | SNB-75 CNS 96.1% | SNB-19 CNS 105% | U251 CNS 103% | PC-3 prostate 108% | SK-MEL-5 melanoma 101% | UACC-62 melanoma 99.8% | LOX IMVI melanoma 98% | SK-MEL-28 melanoma 108%

CC(=O)OC(OC(C)=O)C1CCCO1 (stereo not drawn)
inactive: DU-145 prostate 112% | K-562 leukemia 135% | MALME-3M melanoma 112% | MDA-MB-231 breast 91.8% | RXF 393 renal 115% | SF-268 CNS 97.8% | SF-295 CNS 112% | SF-539 CNS 100% | UACC-257 melanoma 98% | HCT-15 colon 104% | HT29 colon 106% | SNB-75 CNS 90.2% | SNB-19 CNS 109% | PC-3 prostate 95.5% | SK-MEL-5 melanoma 104% | UACC-62 melanoma 95.2% | LOX IMVI melanoma 89.7% | SK-MEL-28 melanoma 97%

Nc1ncnc2[nH]ncc12
active: DU-145 prostate 2.47% | MDA-MB-231 breast 5.28% | HCT-15 colon 5.92% | PC-3 prostate 7.63% | UACC-62 melanoma -15.9% | LOX IMVI melanoma 1.37%
inactive: K-562 leukemia 13% | MALME-3M melanoma 21.3% | RXF 393 renal 14.9% | SF-268 CNS 29.9% | SF-295 CNS 21% | SF-539 CNS 35.6% | UACC-257 melanoma 16.3% | HT29 colon 12.3% | SNB-75 CNS 33.3% | SNB-19 CNS 71.3% | SK-MEL-5 melanoma 15% | SK-MEL-28 melanoma 28.5%

Oc1ccccc1-c1nnco1
inactive: DU-145 prostate 99.7% | K-562 leukemia 75.4% | MALME-3M melanoma 96.2% | MDA-MB-231 breast 84.4% | RXF 393 renal 74% | SF-268 CNS 65.4% | SF-295 CNS 112% | SF-539 CNS 89.9% | UACC-257 melanoma 97.3% | HCT-15 colon 100% | HT29 colon 97.5% | SNB-75 CNS 45.5% | SNB-19 CNS 93.2% | U251 CNS 82.9% | SK-MEL-5 melanoma 102% | UACC-62 melanoma 89.9% | LOX IMVI melanoma 87.7% | SK-MEL-28 melanoma 101%

O=C(O)/C=C/C(=O)NCc1ccccc1
inactive: DU-145 prostate 121% | K-562 leukemia 108% | MALME-3M melanoma 99% | MDA-MB-231 breast 125% | RXF 393 renal 104% | SF-268 CNS 110% | SF-295 CNS 98.1% | SF-539 CNS 95.7% | M14 melanoma 103% | HCT-15 colon 97.3% | HT29 colon 105% | SNB-75 CNS 81.9% | SNB-19 CNS 115% | U251 CNS 118% | PC-3 prostate 101% | SK-MEL-5 melanoma 101% | UACC-62 melanoma 118% | LOX IMVI melanoma 97% | SK-MEL-28 melanoma 105%

CCCNC(=O)c1ccc(S(N)(=O)=O)cc1
inactive: DU-145 prostate 109% | K-562 leukemia 107% | MALME-3M melanoma 113% | MDA-MB-231 breast 101% | RXF 393 renal 107% | SF-268 CNS 103% | SF-295 CNS 127% | SF-539 CNS 97.8% | UACC-257 melanoma 110% | HCT-15 colon 110% | HT29 colon 93.1% | SNB-75 CNS 72.6% | SNB-19 CNS 107% | U251 CNS 103% | SK-MEL-5 melanoma 101% | UACC-62 melanoma 109% | LOX IMVI melanoma 98.9% | SK-MEL-28 melanoma 97.8%

CC(=O)NCc1cc(C)c(C)cc1C
inactive: DU-145 prostate 104% | K-562 leukemia 94.2% | MALME-3M melanoma 88.7% | MDA-MB-231 breast 110% | RXF 393 renal 103% | SF-268 CNS 95.7% | SF-295 CNS 103% | SF-539 CNS 102% | M14 melanoma 105% | HCT-15 colon 105% | HT29 colon 97.2% | SNB-75 CNS 87.9% | SNB-19 CNS 109% | U251 CNS 97.9% | SK-MEL-5 melanoma 104% | UACC-62 melanoma 109% | LOX IMVI melanoma 98.6% | SK-MEL-28 melanoma 103%

Cc1cc(N)c(S(=O)(=O)O)c(N)c1
inactive: DU-145 prostate 96.6% | K-562 leukemia 125% | MALME-3M melanoma 118% | MDA-MB-231 breast 103% | RXF 393 renal 112% | SF-268 CNS 109% | SF-295 CNS 96% | SF-539 CNS 96.8% | UACC-257 melanoma 104% | HCT-15 colon 105% | HT29 colon 111% | SNB-75 CNS 98.8% | SNB-19 CNS 90.7% | U251 CNS 98.7% | SK-MEL-5 melanoma 104% | UACC-62 melanoma 92.4% | LOX IMVI melanoma 94% | SK-MEL-28 melanoma 104%

CN(C)c1ccc(C(c2ccc(O)cc2)c2ccc(N(C)C)cc2)cc1
inactive: DU-145 prostate 101% | K-562 leukemia 49.9% | MALME-3M melanoma 91.5% | MDA-MB-231 breast 87.3% | RXF 393 renal 112% | SF-268 CNS 92.1% | SF-295 CNS 103% | SF-539 CNS 104% | M14 melanoma 89.3% | HCT-15 colon 70.8% | HT29 colon 86.2% | SNB-75 CNS 87.3% | SNB-19 CNS 97.2% | U251 CNS 98.5% | PC-3 prostate 88.7% | SK-MEL-5 melanoma 90.5% | UACC-62 melanoma 79.8% | SK-MEL-28 melanoma 101%

OCC1OC(OC2C(O)C(CO)OC2(CO)OC2OC(CO)C(O)C(O)C2O)C(O)C(O)C1O (stereo not drawn)
inactive: DU-145 prostate 116% | K-562 leukemia 139% | MALME-3M melanoma 138% | MDA-MB-231 breast 99.6% | RXF 393 renal 118% | SF-268 CNS 106% | SF-295 CNS 131% | SF-539 CNS 96.9% | UACC-257 melanoma 97.6% | HCT-15 colon 107% | HT29 colon 102% | SNB-75 CNS 86.1% | SNB-19 CNS 102% | U251 CNS 109% | PC-3 prostate 98.5% | SK-MEL-5 melanoma 109% | UACC-62 melanoma 107% | LOX IMVI melanoma 93.1% | SK-MEL-28 melanoma 106%

CC(=O)c1ccc(C(C)(C)C)cc1
inactive: DU-145 prostate 105% | K-562 leukemia 103% | MALME-3M melanoma 102% | MDA-MB-231 breast 107% | RXF 393 renal 95.2% | SF-268 CNS 102% | SF-295 CNS 97.6% | SF-539 CNS 94.3% | UACC-257 melanoma 97.2% | HCT-15 colon 101% | HT29 colon 96.7% | SNB-75 CNS 97.7% | SNB-19 CNS 95.6% | U251 CNS 99.6% | PC-3 prostate 91.2% | SK-MEL-5 melanoma 101% | UACC-62 melanoma 91.1% | SK-MEL-28 melanoma 120%

CCOC(=O)c1[nH]c(C)c(C(C)=O)c1C
inactive: DU-145 prostate 93.7% | K-562 leukemia 87.3% | MALME-3M melanoma 95.7% | MDA-MB-231 breast 96.6% | RXF 393 renal 97.3% | SF-268 CNS 93.5% | SF-295 CNS 92.6% | SF-539 CNS 92.6% | UACC-257 melanoma 98.3% | HCT-15 colon 103% | HT29 colon 93% | SNB-75 CNS 78.2% | SNB-19 CNS 94.4% | U251 CNS 91.2% | SK-MEL-5 melanoma 93.4% | UACC-62 melanoma 100% | LOX IMVI melanoma 82.2% | SK-MEL-28 melanoma 97.4%

COc1ncnc2c1cnn2C
inactive: DU-145 prostate 111% | K-562 leukemia 115% | MALME-3M melanoma 126% | MDA-MB-231 breast 100% | RXF 393 renal 114% | SF-268 CNS 101% | SF-295 CNS 112% | SF-539 CNS 96.8% | UACC-257 melanoma 106% | HCT-15 colon 98.9% | HT29 colon 107% | SNB-75 CNS 113% | SNB-19 CNS 110% | U251 CNS 106% | PC-3 prostate 101% | SK-MEL-5 melanoma 101% | UACC-62 melanoma 98.9% | SK-MEL-28 melanoma 111%

CCOc1ccccc1/C=N/Nc1nc2ccccc2o1
inactive: DU-145 prostate 110% | K-562 leukemia 95.7% | MALME-3M melanoma 97.5% | MDA-MB-231 breast 82.8% | RXF 393 renal 112% | SF-268 CNS 108% | SF-295 CNS 108% | SF-539 CNS 104% | UACC-257 melanoma 113% | HCT-15 colon 76.3% | HT29 colon 110% | SNB-75 CNS 83.9% | SNB-19 CNS 100% | U251 CNS 105% | PC-3 prostate 85.8% | SK-MEL-5 melanoma 97.7% | UACC-62 melanoma 82.6% | SK-MEL-28 melanoma 100%

CCOC(=O)CCCS(C)(=O)=O
inactive: DU-145 prostate 117% | K-562 leukemia 113% | MALME-3M melanoma 105% | MDA-MB-231 breast 99% | RXF 393 renal 113% | SF-268 CNS 108% | SF-295 CNS 117% | SF-539 CNS 97.7% | UACC-257 melanoma 108% | HCT-15 colon 104% | HT29 colon 105% | SNB-75 CNS 86.2% | SNB-19 CNS 100% | U251 CNS 105% | SK-MEL-5 melanoma 102% | UACC-62 melanoma 93.7% | LOX IMVI melanoma 98.8% | SK-MEL-28 melanoma 104%
